For some of these results: Results with a measured potency or affinity are listed apart.
How the values were obtained:
Set-up in all cases: scale not given: direction of the effect not stated beside the values
[1] = biological target: Protein translocase subunit SecA (Escherichia coli (strain K12)) (UniProt P10408); experiment: Assay to Identify E. coli SecA ATPase Inhibitors; assay type: functional; settings: 30 µM
[2] = biological target: T1, Ubiquitin-activating enzyme e1, putative (Leishmania donovani (strain BPK282A1)) (UniProt E9BSI1); experiment: Leishmania donovani Ubiquitin Activating Enzyme (LdE1); assay type: functional; settings: 30 µM
T1 sequence (whole entry): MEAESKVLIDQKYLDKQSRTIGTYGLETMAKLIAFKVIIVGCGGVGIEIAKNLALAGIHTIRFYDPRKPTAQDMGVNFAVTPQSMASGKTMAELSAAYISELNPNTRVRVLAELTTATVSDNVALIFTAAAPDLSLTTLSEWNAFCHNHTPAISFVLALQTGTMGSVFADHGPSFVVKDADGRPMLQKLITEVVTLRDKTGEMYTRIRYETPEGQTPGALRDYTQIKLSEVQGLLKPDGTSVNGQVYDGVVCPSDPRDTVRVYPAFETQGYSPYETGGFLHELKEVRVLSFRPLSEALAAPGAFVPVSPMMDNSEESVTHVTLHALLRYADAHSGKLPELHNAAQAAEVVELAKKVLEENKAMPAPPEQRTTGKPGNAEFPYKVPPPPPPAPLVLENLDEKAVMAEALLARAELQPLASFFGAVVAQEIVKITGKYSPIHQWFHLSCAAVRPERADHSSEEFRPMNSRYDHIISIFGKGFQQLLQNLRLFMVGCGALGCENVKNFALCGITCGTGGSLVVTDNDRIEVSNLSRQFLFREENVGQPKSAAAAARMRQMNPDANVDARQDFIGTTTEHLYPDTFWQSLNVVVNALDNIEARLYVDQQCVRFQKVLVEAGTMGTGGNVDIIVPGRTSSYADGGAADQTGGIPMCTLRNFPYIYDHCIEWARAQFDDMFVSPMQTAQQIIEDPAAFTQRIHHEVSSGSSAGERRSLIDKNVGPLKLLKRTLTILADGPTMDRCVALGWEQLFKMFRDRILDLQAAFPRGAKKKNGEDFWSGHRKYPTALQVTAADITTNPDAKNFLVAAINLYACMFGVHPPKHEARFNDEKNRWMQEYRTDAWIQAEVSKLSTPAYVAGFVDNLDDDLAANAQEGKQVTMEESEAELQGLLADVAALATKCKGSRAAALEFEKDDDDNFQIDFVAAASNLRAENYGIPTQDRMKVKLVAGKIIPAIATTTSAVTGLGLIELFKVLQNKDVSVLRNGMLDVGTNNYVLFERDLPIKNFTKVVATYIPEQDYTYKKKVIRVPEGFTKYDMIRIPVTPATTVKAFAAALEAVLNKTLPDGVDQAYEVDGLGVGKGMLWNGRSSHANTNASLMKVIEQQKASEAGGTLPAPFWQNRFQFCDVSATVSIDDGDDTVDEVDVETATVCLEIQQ

[3] = biological target: AMP-activated protein kinase, AMPK (Homo sapiens) (UniProt P54646+O43741+P54619+Q9UGJ0+Q9Y478+Q13131+Q9UGI9); experiment: AMP-dependent Kinase enzyme assay. An in vitro enzyme assay that detects ADP turnover that is directly proportional to AMPK activity. This uses naive AMPK that is activated during the assay with MK-8722; assay type: functional; settings: 30 µM
[4] = biological target: Sialic acid-binding Ig-like lectin 9 (Homo sapiens) (UniProt Q9Y336); experiment: Hs-Siglec9 ALPHAscreen SOP 20170721; settings: 10 µM
Sequence of Sialic acid-binding Ig-like lectin 9 (Homo sapiens) (Q9Y336 whole entry): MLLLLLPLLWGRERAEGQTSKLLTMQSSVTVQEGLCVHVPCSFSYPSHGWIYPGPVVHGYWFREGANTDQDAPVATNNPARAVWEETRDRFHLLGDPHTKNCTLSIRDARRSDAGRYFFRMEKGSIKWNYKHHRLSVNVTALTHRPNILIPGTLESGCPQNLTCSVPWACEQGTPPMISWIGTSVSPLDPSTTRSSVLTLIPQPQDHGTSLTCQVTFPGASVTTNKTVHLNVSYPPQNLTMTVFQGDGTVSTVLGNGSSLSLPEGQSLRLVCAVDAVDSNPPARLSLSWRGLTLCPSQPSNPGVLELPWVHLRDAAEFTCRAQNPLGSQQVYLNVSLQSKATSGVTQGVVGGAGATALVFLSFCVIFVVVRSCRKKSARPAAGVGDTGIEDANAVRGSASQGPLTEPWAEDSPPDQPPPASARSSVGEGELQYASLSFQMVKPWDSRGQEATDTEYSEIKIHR

Trypanosoma cruzi = experiment: Trypanosoma cruzi phosphomannomutase and mannose-1-phosphate guanylyltransferase assay; assay type: functional; settings: 10 µM
[5] = biological target: T2, Arginase-2, mitochondrial (Homo sapiens) (UniProt P78540); experiment: in vitro enzyme assay to detect the production of urea directly proportional to the activity of Arginase II; assay type: functional; settings: 33.3 µM; further: in the data most compounds retested in dose-response had high values
T2 sequence (whole entry): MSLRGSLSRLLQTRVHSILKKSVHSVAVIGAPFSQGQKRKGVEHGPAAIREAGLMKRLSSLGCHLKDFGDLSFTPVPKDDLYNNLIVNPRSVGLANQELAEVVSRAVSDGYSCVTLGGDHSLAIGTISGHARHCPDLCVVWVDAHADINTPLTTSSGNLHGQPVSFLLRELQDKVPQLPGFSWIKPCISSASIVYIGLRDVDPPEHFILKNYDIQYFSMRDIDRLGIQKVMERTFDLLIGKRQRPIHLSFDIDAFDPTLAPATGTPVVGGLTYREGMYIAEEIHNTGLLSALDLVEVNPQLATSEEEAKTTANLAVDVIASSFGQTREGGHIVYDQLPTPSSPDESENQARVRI

[6] = biological target: T3, Proteasome subunit beta (Trypanosoma cruzi) (UniProt O96673); experiment: Trypanosoma cruzi proteasome chymotrypsin-like activity (TcProtChymo) assay.; further: in the data most compounds retested in dose-response had high values; assay type: functional; settings: 9.37 µM
T3 sequence (whole entry): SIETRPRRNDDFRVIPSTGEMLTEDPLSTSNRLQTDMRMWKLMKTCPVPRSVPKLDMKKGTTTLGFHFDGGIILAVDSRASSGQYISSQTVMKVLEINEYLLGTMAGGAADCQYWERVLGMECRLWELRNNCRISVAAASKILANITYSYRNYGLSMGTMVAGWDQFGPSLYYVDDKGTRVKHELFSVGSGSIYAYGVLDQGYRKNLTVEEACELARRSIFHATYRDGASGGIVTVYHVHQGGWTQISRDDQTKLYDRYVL

Homo sapiens = organism: Homo sapiens; experiment: To identify inhibition of the IFN signalling (Jak-Stat) pathway via expression of an eGFP reporter gene under the control of an IFN-stimulated response element (ISRE) containing MxA promoter.; assay type: functional; settings: 30 µM
[7] = biological target: T4, Tyrosyl-tRNA synthetase, putative (Trypanosoma cruzi (strain CL Brener)) (UniProt Q4DSP6); experiment: Trypanosoma cruzi tyrosyl tRNA synthetase (TcYRS) _High Tyrosine SOP; assay type: functional; settings: 30 µM; further: in the data most compounds retested in dose-response had high values
T4 sequence (whole entry): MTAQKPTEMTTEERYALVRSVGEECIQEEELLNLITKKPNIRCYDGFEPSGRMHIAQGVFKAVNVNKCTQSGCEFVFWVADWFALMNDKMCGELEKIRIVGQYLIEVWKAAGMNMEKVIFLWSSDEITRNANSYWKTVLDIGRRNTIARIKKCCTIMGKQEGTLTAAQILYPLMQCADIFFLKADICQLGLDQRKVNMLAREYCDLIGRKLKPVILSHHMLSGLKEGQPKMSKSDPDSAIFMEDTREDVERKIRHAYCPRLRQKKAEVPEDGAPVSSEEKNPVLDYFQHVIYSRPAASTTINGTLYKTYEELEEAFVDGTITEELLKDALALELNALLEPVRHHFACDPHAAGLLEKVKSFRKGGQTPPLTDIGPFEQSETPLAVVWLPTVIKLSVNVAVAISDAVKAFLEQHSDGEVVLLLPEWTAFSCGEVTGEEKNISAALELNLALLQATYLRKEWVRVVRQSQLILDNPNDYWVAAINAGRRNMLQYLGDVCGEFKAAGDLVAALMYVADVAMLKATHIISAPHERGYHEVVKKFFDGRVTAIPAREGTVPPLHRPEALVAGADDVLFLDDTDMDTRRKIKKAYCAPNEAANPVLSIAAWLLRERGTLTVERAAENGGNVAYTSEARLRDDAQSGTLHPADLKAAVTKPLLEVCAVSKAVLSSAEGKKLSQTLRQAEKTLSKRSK

[8] = biological target: T4, Tyrosyl-tRNA synthetase, putative (Trypanosoma cruzi (strain CL Brener)); experiment: Trypanosoma cruzi tyrosyl tRNA synthetase (TcYRS) SOP; assay type: functional; settings: 30 µM
[9] = biological target: Chromo domain-containing protein 1 (Saccharomyces cerevisiae (strain ATCC 204508 / S288c) (Baker's yeast)) (UniProt P32657); experiment: ScCHD-1 Enzyme Inhibition Assay; assay type: functional; settings: 30 µM; further: in the data most compounds retested in dose-response had high values
Sequence of Chromo domain-containing protein 1 (Saccharomyces cerevisiae (strain ATCC 204508 / S288c) (Baker's yeast)) (P32657 whole entry, the tested form may be a part): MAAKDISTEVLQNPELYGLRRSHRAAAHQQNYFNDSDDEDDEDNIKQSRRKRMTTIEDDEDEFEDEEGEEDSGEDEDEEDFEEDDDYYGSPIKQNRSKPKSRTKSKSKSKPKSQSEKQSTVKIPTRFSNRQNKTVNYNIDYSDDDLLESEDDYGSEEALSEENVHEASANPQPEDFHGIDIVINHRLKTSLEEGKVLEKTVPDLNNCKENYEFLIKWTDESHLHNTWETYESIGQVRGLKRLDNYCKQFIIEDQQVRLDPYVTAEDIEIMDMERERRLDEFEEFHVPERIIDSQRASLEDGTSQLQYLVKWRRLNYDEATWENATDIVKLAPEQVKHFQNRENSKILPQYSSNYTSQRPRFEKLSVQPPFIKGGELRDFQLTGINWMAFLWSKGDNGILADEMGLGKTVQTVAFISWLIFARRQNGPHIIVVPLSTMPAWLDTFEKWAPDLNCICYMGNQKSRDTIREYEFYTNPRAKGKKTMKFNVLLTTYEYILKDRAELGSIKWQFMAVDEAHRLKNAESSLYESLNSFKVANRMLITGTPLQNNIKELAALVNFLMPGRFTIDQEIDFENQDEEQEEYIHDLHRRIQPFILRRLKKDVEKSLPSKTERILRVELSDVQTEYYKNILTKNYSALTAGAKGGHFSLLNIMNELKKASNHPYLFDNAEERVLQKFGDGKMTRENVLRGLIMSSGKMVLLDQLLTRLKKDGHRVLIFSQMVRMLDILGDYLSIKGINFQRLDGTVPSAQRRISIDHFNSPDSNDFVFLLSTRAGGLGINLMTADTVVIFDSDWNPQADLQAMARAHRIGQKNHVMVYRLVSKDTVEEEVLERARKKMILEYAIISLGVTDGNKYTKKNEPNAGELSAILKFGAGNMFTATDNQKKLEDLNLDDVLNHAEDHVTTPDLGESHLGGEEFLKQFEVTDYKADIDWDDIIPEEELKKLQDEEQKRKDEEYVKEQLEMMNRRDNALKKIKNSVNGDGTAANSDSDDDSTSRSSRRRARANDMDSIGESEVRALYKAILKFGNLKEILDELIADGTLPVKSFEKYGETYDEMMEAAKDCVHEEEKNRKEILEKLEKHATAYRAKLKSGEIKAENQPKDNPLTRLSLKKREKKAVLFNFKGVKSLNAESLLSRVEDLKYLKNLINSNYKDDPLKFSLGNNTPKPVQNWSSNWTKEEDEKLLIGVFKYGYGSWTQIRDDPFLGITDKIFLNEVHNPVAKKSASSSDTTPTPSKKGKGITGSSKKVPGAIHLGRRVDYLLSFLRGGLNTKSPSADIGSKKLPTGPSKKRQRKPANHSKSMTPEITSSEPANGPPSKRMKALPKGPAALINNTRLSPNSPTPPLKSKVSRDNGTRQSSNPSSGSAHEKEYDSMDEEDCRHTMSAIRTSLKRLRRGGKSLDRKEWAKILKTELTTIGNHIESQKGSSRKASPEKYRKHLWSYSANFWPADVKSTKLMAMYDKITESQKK

Sequence of Protein translocase subunit SecA (Escherichia coli (strain K12)) (P10408 whole entry): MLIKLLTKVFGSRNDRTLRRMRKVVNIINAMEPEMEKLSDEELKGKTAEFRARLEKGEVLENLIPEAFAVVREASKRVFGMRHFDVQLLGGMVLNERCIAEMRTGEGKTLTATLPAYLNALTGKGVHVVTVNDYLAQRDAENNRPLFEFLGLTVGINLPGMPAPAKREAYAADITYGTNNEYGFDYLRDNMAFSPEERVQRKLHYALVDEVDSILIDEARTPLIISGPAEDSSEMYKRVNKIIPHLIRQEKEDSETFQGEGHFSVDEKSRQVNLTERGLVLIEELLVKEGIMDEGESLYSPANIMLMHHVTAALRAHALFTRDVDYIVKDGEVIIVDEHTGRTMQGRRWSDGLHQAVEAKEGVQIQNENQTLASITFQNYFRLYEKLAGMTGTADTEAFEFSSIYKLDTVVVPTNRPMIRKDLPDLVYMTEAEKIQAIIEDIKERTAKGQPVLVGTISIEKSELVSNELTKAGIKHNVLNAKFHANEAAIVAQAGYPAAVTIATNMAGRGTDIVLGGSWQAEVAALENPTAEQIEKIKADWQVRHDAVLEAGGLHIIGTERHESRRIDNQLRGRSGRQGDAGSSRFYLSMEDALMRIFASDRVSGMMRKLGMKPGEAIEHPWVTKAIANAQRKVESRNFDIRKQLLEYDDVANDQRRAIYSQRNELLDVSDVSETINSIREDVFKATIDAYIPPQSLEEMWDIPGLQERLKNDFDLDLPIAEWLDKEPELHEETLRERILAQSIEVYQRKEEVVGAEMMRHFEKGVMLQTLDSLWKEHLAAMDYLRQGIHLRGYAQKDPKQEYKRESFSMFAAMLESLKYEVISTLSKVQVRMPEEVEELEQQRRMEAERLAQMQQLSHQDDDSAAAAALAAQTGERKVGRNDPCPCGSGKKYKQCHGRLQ

SMILES | Percent Effect [1] [%] | Percent Effect [2] [%] | Percent Effect [3] [%] | Percent Effect [4] [%] | Percent Effect (Trypanosoma cruzi) [%] | Percent Effect [5] [%] | Percent Effect [6] [%] | Percent Effect (Homo sapiens) [%] | Percent Effect [7] [%] | Percent Effect [8] [%] | Percent Effect [9] [%]
O=C(NCCN1CCC(c2cccs2)CC1)Nc1cccs1 | -5.82 | 0 | -3.98 | 20.2 | 4.7 | 1.36 | 14.6 | 10.4 | 12.9 | 17.5 | -2.26
Cc1cccc(OCCC(=O)N(C)CCNS(C)(=O)=O)c1C | -2.9 | 5.26 | 8.08 | 6.9 | -4.58 | -2.37 | 7.96 | 3.29 | 2.13 | 13 | -5.08
O=C(c1ccc[nH]1)N1CCCC(c2cc(C(F)(F)F)[nH]n2)C1 (stereo not drawn) | -5.38 | -10.5 | 1.16 | 17.4 | -4.39 | -1.08 | -0.0846 | 35.6 | 3.45 | 6.17 | -3.1
CCN(CC)c1ccc(NS(=O)(=O)c2cncc(F)c2)cn1 | 1.55 | 13.7 | 2.14 | 7.06 | 3.57 | -5.99 | 4.71 | -23.6 | 6.25 | 11.1 | -6.32
CC(C)c1nnc2n1CCN(CC(=O)N1CCc3ccccc3C1)C2 | -3.76 | 2.63 | -2.4 | 1.05 | 6.01 | -1.53 | -0.167 | 5.07 | 7.35 | 9.76 | -9.88
CCn1cc(N2Cc3nc(N4CCOCC4)ncc3C2=O)cn1 | -4.68 | 17.3 | -4.89 | 0.208 | 0.786 | -9.33 | 4.44 | -2.82 | 2.12 | 5.13 | -15.2
CC(=O)N1CC[C@@H]2CN(C(=O)c3ccco3)CCO[C@@H]2C1 | 0.266 | 13.3 | 8.75 | 0.752 | -4.33 | 6.29 | 12.8 | -9.46 | 3.19 | 3.85 | -2.25
Cn1ccnc1CN1CCN(Cc2cc(C#N)ccc2F)CC1 | -2.4 | 2.7 | 1.09 | -1.18 | -9.38 | 6.1 | 10.8 | 20 | 5.94 | 6.1 | 3.16

From ChEMBL document CHEMBL3988442, “University of Dundee, Small-Polar-MMV Screening Library” (2021)
